Key:
Assay in all cases: DAPPL (digital affinity profiling via proximity ligation, sequencing); 10 mM Tris-HCl pH 7.5, 50 mM NaCl, 1 mM DTT, 4% glycerol, room temperature, 30 min; GST-TFs on glutathione beads, 16-mer random dsDNA library, 0.1% formaldehyde crosslink after washing; high values mean tight binding
FLI1 = target: T1, FLI1 (Homo sapiens, UniProt Q01543 1-452); settings: protein: recombinant; tags: N-terminal GST; dsDNA, one strand shown
T1 sequence: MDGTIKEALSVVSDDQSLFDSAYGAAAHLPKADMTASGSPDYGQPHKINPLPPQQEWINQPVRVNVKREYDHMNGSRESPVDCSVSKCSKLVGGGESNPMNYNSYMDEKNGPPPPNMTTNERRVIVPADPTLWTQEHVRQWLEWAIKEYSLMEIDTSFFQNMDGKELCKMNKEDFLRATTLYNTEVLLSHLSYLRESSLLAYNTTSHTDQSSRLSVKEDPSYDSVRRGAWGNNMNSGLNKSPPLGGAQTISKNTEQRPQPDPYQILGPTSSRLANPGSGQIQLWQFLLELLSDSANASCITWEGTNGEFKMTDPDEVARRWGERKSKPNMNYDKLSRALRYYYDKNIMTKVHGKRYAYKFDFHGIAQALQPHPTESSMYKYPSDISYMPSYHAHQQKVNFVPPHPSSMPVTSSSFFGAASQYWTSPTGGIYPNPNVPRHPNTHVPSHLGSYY
How it was run: (§1)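 Pools of DNA-barcoded human transcription factors, expressed in yeast as GST fusions on glutathione beads and combined with a tag-only sample, were incubated with 200 nmole of a 16-mer random double-stranded DNA library. Incubation took 30 min at room temperature in Tris/NaCl/DTT/glycerol buffer and was followed by washing, 0.1% formaldehyde crosslinking, proximity ligation (BsaI/T4 ligase, 1 h, 37 °C), PCR amplification and sequencing on an Illumina NextSeq500. Binding signal is the ratio of a hexamer's read frequency for a factor to its frequency for the tag-only sample.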

ELK1 = target: T2, ELK1 (Homo sapiens, UniProt P19419 1-428); settings: protein: recombinant; tags: N-terminal GST; dsDNA, one strand shown
T2 sequence: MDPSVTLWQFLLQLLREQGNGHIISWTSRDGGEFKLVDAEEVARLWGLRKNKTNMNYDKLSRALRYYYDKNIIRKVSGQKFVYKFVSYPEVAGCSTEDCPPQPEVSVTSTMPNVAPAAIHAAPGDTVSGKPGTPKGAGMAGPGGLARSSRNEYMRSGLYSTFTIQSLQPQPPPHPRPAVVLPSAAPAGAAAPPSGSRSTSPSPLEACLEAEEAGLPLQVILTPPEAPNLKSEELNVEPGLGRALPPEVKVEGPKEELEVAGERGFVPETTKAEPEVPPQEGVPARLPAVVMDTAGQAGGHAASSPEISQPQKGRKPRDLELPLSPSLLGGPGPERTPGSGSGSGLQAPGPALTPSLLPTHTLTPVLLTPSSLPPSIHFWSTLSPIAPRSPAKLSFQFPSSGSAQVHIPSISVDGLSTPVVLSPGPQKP
How it was run: as §1

GABPA = target: T3, GABPA (Homo sapiens, UniProt Q06546 1-454); settings: protein: recombinant; tags: N-terminal GST; dsDNA, one strand shown
T3 sequence: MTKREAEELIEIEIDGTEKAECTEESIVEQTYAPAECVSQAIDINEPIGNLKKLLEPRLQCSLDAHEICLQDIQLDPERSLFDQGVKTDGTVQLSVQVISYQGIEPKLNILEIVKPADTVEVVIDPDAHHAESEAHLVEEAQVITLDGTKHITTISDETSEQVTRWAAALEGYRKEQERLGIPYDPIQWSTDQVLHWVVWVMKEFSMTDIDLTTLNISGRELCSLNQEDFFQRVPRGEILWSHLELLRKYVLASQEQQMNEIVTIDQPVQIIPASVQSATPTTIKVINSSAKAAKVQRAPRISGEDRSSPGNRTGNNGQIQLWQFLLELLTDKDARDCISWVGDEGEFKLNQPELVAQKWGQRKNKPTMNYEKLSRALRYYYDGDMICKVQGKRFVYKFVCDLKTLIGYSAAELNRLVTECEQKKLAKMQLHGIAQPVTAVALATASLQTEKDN
How it was run: as §1

ERG = target: T4, ERG (Homo sapiens, UniProt P11308 1-479); settings: protein: recombinant; tags: N-terminal GST; dsDNA, one strand shown
T4 sequence: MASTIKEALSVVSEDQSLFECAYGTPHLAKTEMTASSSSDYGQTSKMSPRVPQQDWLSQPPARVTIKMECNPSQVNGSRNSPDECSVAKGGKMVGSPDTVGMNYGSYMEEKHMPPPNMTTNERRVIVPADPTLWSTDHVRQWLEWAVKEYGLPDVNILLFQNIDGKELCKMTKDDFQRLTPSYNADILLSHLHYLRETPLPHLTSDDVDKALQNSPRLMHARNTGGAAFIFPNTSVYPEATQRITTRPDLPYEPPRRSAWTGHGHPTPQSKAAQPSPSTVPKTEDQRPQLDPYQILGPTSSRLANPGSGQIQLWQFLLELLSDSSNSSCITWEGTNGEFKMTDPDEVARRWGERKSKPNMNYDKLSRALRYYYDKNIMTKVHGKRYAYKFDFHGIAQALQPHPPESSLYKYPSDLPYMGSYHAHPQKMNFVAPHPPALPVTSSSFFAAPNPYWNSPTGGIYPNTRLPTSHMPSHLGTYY
How it was run: as §1

ELF1 = ELF1 (Homo sapiens, UniProt P32519 1-619); settings: protein: recombinant; tags: N-terminal GST; dsDNA, one strand shown
Sequence of ELF1 (P32519 whole entry): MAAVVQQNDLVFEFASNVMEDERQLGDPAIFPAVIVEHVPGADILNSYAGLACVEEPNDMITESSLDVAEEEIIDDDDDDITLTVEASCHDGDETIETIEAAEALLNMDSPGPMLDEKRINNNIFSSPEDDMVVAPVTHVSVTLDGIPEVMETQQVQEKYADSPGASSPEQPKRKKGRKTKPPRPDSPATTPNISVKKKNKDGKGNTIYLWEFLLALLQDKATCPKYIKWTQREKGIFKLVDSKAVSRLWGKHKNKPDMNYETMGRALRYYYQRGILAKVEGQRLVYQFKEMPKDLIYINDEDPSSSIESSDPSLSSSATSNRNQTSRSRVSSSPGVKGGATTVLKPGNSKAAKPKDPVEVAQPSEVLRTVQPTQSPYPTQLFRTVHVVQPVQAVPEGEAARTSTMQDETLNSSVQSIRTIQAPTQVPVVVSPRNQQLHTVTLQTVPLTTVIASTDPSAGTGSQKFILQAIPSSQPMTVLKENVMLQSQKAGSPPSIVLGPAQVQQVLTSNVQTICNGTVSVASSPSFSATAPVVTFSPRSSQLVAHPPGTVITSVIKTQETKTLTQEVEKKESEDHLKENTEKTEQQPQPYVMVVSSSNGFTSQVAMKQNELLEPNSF
How it was run: as §1

EHF = target: T5, EHF (Homo sapiens, UniProt Q9NZC4 1-300); settings: protein: recombinant; tags: N-terminal GST; dsDNA, one strand shown
T5 sequence: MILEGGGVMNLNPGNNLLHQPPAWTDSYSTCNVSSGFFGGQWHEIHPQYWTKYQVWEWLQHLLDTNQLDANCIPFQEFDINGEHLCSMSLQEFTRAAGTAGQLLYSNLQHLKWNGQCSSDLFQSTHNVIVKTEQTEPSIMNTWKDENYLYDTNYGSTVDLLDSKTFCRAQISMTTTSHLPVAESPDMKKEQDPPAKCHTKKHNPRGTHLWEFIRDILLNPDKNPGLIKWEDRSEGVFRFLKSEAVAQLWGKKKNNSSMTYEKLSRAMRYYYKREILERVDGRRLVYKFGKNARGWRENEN
How it was run: as §1

SPI1 = SPI1 (Homo sapiens, UniProt P17947 1-270); settings: protein: recombinant; tags: N-terminal GST; dsDNA, one strand shown
How it was run: as §1

SPIB = SPIB (Homo sapiens, UniProt Q01892 1-262); settings: protein: recombinant; tags: N-terminal GST; dsDNA, one strand shown
Sequence of SPIB (Q01892 whole entry): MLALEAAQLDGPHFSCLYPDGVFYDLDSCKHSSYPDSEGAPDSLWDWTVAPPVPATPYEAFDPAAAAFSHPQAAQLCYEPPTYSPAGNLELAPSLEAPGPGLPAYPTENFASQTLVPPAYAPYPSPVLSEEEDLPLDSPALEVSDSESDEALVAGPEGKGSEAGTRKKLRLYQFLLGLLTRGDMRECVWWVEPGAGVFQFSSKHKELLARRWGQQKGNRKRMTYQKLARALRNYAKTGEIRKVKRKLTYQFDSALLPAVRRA
How it was run: as §1

ELK3 = target: T6, ELK3 (Homo sapiens, UniProt P41970 1-407); settings: protein: recombinant; tags: N-terminal GST; dsDNA, one strand shown
T6 sequence: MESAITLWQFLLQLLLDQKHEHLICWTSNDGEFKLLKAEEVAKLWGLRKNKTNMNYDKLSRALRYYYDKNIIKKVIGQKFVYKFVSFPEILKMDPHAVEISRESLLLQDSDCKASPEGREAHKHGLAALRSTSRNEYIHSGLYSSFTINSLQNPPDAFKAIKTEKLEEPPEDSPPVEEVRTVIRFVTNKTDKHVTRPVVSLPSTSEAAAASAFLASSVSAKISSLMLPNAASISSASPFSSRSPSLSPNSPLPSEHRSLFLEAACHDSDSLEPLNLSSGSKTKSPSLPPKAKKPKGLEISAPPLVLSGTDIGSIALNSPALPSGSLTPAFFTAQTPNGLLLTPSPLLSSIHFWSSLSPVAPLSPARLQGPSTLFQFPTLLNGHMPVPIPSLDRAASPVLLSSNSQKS
How it was run: as §1

FEV = target: T7, FEV (Homo sapiens, UniProt Q99581 1-238); settings: protein: recombinant; tags: N-terminal GST; dsDNA, one strand shown
T7 sequence: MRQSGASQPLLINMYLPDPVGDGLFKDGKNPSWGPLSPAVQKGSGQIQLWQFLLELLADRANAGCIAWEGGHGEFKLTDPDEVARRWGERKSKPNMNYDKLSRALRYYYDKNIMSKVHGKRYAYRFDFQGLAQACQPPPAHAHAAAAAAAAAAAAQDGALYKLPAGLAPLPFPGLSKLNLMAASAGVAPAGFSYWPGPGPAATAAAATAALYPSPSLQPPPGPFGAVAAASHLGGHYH
How it was run: as §1

ETV5 = ETV5 (Homo sapiens, UniProt P41161 1-510); settings: protein: recombinant; tags: N-terminal GST; dsDNA, one strand shown
Sequence of ETV5 (P41161 whole entry): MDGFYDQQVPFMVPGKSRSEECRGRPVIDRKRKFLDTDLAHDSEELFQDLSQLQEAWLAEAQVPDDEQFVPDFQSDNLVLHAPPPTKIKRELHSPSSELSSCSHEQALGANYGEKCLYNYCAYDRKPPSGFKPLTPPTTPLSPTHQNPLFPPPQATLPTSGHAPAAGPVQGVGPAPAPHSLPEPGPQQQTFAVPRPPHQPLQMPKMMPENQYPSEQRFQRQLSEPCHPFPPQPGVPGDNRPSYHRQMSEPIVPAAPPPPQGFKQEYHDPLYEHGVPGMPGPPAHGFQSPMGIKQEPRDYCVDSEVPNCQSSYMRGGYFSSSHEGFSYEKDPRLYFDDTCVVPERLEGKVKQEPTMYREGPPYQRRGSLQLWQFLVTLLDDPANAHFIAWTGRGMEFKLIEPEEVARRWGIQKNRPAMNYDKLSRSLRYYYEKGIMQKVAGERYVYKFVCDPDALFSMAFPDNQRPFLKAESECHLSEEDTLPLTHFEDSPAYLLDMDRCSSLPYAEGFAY
How it was run: as §1

HSF1 = HSF1 (Homo sapiens, UniProt Q00613 1-529); settings: protein: recombinant; tags: N-terminal GST; chain copies: 3; dsDNA, one strand shown
Sequence of HSF1 (Q00613 whole entry): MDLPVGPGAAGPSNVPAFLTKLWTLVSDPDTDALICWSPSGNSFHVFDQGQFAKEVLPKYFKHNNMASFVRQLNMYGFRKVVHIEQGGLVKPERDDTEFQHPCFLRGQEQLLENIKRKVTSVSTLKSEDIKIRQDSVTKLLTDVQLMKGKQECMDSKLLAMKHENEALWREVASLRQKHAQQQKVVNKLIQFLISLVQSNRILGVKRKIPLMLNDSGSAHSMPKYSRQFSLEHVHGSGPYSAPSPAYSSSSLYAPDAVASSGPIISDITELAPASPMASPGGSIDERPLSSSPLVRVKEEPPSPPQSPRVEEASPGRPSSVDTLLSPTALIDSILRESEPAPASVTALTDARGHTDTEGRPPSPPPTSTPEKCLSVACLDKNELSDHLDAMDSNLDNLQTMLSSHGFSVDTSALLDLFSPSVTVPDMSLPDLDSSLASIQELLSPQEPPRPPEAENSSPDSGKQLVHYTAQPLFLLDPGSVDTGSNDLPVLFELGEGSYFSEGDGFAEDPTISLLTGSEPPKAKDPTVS
How it was run: as §1

SPIC = target: T8, SPIC (Homo sapiens, UniProt Q8N5J4 1-248); settings: protein: recombinant; tags: N-terminal GST; dsDNA, one strand shown
T8 sequence: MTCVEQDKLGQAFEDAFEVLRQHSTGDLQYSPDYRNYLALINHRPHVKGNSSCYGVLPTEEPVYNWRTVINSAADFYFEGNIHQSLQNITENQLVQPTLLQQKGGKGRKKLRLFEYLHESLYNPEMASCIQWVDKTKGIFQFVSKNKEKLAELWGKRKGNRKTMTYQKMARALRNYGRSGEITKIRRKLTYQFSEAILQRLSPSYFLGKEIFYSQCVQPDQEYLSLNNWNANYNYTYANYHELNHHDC
How it was run: as §1

ELF4 = ELF4 (Homo sapiens, UniProt Q99607 1-663); settings: protein: recombinant; tags: N-terminal GST; dsDNA, one strand shown
Sequence of ELF4 (Q99607 whole entry): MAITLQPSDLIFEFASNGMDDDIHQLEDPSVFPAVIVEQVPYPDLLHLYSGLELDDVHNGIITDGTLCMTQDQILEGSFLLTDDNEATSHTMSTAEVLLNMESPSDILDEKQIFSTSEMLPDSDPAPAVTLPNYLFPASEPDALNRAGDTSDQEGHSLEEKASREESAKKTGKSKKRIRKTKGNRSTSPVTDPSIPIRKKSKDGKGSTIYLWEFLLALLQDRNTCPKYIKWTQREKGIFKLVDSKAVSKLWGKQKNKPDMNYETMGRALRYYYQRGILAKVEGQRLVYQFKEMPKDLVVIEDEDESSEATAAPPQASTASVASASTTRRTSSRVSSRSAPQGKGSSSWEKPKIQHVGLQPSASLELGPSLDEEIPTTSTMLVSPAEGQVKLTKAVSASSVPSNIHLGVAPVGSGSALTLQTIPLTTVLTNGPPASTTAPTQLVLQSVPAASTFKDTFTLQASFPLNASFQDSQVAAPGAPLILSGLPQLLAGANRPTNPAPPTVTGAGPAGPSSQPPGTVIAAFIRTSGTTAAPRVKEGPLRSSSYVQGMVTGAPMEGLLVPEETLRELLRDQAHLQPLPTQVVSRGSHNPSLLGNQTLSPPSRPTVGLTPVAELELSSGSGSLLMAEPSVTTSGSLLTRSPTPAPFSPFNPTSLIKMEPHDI
How it was run: as §1

ELK4 = target: T9, ELK4 (Homo sapiens, UniProt P28324-2 1-405); settings: protein: recombinant; tags: N-terminal GST; dsDNA, one strand shown
T9 sequence: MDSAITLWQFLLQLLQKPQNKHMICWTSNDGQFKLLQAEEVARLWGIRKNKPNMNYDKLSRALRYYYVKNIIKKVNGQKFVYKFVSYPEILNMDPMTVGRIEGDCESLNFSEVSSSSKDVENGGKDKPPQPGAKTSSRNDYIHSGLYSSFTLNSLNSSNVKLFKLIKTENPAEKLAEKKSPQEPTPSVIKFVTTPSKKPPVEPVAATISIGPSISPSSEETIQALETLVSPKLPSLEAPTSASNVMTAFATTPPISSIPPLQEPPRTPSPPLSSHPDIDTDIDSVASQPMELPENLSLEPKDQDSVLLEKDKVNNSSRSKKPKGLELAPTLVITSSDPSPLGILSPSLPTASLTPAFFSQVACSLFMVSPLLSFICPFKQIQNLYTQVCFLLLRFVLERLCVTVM
How it was run: as §1

ETV2 = target: T10, ETV2 (Homo sapiens, UniProt O00321 1-342); settings: protein: recombinant; tags: N-terminal GST; dsDNA, one strand shown
T10 sequence: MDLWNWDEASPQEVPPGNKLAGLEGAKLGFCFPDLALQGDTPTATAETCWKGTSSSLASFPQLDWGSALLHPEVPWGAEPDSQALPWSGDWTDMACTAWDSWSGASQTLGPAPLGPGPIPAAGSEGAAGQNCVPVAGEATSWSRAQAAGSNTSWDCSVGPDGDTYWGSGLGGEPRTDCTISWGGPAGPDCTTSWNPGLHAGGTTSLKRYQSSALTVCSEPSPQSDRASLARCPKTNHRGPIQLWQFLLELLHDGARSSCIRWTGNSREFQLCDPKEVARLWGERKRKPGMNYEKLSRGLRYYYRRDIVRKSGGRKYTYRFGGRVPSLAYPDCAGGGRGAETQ
How it was run: as §1

ELF3 = target: T11, ELF3 (Homo sapiens, UniProt P78545 1-371); settings: protein: recombinant; tags: N-terminal GST; dsDNA, one strand shown
T11 sequence: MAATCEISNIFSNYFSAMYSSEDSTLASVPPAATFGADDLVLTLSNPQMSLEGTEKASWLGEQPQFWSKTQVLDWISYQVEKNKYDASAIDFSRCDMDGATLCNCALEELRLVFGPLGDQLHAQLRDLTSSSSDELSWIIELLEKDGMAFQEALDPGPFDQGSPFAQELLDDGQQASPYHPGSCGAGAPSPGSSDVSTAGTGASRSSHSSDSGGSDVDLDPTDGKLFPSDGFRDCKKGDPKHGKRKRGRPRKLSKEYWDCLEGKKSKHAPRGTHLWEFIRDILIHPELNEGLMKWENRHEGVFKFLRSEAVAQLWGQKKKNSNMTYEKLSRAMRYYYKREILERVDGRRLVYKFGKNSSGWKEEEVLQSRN
How it was run: as §1

CRX = CRX (Homo sapiens, UniProt O43186 1-299); settings: protein: recombinant; tags: N-terminal GST; dsDNA, one strand shown
Sequence of CRX (O43186 whole entry): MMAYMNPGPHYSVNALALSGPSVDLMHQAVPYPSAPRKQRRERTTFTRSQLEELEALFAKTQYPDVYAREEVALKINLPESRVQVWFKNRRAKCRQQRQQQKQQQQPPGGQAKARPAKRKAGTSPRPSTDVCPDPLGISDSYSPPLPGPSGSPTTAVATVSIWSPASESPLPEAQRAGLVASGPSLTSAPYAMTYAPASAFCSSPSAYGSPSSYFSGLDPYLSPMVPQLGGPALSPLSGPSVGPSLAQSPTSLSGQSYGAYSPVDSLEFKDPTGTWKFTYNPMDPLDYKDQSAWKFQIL
How it was run: as §1

ETV1 = ETV1 (Homo sapiens, UniProt P50549 1-477); settings: protein: recombinant; tags: N-terminal GST; dsDNA, one strand shown
Sequence of ETV1 (P50549 whole entry): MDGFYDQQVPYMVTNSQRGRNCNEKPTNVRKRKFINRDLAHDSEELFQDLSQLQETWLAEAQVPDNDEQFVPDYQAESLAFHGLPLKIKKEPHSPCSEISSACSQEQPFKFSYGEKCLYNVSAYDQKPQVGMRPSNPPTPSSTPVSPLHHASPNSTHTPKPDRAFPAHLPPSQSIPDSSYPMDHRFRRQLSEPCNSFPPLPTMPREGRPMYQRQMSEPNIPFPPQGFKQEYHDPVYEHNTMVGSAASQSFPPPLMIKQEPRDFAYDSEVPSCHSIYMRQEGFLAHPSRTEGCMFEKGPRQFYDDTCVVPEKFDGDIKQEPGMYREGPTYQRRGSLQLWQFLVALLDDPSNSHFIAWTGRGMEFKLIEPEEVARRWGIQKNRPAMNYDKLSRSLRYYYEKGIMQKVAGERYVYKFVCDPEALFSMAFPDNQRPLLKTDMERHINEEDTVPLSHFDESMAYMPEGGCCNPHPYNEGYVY
How it was run: as §1

AACTCG
binding signal (FLI1): 1.41 fold enrichment (6-mer frequency, TF over GST control) | binding signal (ELK1): 1.33 fold enrichment (6-mer frequency, TF over GST control) | binding signal (GABPA): 1.4 fold enrichment (6-mer frequency, TF over GST control) | binding signal (ERG): 1.32 fold enrichment (6-mer frequency, TF over GST control) | binding signal (ELF1): 1.39 fold enrichment (6-mer frequency, TF over GST control) | binding signal (EHF): 1.28 fold enrichment (6-mer frequency, TF over GST control) | binding signal (SPI1): 1.4 fold enrichment (6-mer frequency, TF over GST control) | binding signal (SPIB): 1.37 fold enrichment (6-mer frequency, TF over GST control) | binding signal (ELK3): 1.24 fold enrichment (6-mer frequency, TF over GST control) | binding signal (FEV): 1.32 fold enrichment (6-mer frequency, TF over GST control) | binding signal (ETV5): 1.29 fold enrichment (6-mer frequency, TF over GST control) | binding signal (HSF1): 1.4 fold enrichment (6-mer frequency, TF over GST control) | binding signal (SPIC): 1.58 fold enrichment (6-mer frequency, TF over GST control) | binding signal (ELF4): 1.37 fold enrichment (6-mer frequency, TF over GST control) | binding signal (ELK4): 1.29 fold enrichment (6-mer frequency, TF over GST control) | binding signal (ETV2): 1.37 fold enrichment (6-mer frequency, TF over GST control) | binding signal (ELF3): 1.29 fold enrichment (6-mer frequency, TF over GST control) | binding signal (CRX): 1.3 fold enrichment (6-mer frequency, TF over GST control) | binding signal (ETV1): 1.3 fold enrichment (6-mer frequency, TF over GST control)
